From PubChem BioAssay
MCF10A rereplic – induces DNA re-replication in MCF 10a normal breast cells; AID 624296; MCF 10A DNA re-replication, Hoechst nuclear intensity, 48 h; 350,000 compounds, 2.9% hits; Potency, µM (top dose mostly 46.1 µM), for the others: at the top dose activity, positive = re-replication, actives largely listed as activators; note: % of control where 0% means no effect; nearly all actives have a fitted effect of over 50% in size
SW480 rereplic – DNA re-replication induction in SW480 cells. 340,000 compounds, 1.8% hits. Potency, µM (doses to about 46.1 µM), for inactives: at the highest dose re-replication activation, most hits filed as activators. SW480 DNA re-replication, Hoechst DNA content imaging, 48 h; note: % of control where 0% means no effect; nearly all actives have a fitted effect of over 55% in size
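250 cells/well; 23 nL cpd via pin tool; 48 hr, 37 C, 5% CO2; Hoechst 40 min; imager read of total nuclear intensity, ex 405/em 500-530 nm.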
VP16 counter – Gal4-VP16 reporter inhibition counter-screen; Potency, µM (top dose mostly 53.6 µM), for the others: at the top dose activity, negative = inhibition, actives largely listed as inhibitors; 310,000 compounds, 3.5% hits; Drosophila S2 Gal4-VP16 UAS-luciferase, luminescence, 20 h; AID 2546;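 note: Gal4-VP16 expression switched on by copper sulfate through the metallothionein promoter; % is set by controls: 0 for no effect and ±100 for the full control effect; nearly all actives have a fitted effect of over 50% in size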
ELG1 DNA repair – inhibitors of ELG1-dependent DNA repair in HEK293T cells | HEK293T ELG1-luciferase reporter, luminescence, 16 h; DNA damage induced by 5-fluorouridine | Potency, µM (doses to about 46.1 µM), inactives show at the highest dose activity change, negative = inhibition, usual class: inhibitors | 330,000 compounds, 2.3% hits; note: % is set by controls: 0 for no effect and ±100 for the full control effect; nearly all actives have a fitted effect of over 55% in size
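Step one: seed 2,000 cells per well. Step two: pin-transfer compound or DMSO alongside 5-fluorouridine. Step three: incubate 16 hr, 37 °C, 5% CO2. Step four: add ONE-Glo, wait 30 min, read luminescence.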
RORgamma inh – blocks mouse ROR gamma transcriptional activity; AID 2551; P51450; Drosophila S2 Gal4-RORgamma UAS-luciferase reporter, 20 h; 310,000 compounds, 5.4% hits; Potency, µM (series often up to 53.6 µM), for inactives: at the top dose activity change, negative = inhibition, hits mostly inhibitors; note: % is set by controls: 0 for no effect and ±100 for the full control effect; nearly all actives have a fitted effect of over 60% in size
Target sequence (P51450 whole entry, looked up, the tested form may be a part): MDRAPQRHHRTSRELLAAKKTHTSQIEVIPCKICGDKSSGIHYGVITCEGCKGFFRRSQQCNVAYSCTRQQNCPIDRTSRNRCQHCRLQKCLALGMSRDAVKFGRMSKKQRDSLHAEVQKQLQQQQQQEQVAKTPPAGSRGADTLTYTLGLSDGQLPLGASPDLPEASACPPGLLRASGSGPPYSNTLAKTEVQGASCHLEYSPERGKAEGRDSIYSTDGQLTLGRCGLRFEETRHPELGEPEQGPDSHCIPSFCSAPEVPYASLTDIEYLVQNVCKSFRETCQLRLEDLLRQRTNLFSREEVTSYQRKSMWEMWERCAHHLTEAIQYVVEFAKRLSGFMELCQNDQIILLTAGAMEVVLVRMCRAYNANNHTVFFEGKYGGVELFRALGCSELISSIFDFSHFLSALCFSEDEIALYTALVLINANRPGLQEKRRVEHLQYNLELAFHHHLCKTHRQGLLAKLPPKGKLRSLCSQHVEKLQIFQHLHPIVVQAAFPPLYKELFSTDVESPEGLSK
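Stably transfected Drosophila Schneider cells are the test system, with ROR gamma fused to Gal4 and luciferase under UAS control; luminescence is read after 20 hr of 700 uM copper sulfate induction at ambient temperature.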
An asterisk follows results filed as active; ? = inconclusive; / = not tested or not shown; ! = repeats disagree; [ ] = dose if it differs, or a comment. Shown are actives, neighbours in structure and some others; about 10% of the full set was active somewhere. Calls come from the whole dose curve; as a rule, active = well fitted curve in the direction sought with a large enough effect; inconclusive = small, poorly fitted or top-dose-only effect, or another doubt; inactive = no such curve, though single readings can be large; an effect the other way counts as inactive or inconclusive. Potency is the fitted concentration of half-maximal effect.

SMILES | MCF10A rereplic | SW480 rereplic | VP16 counter | ELG1 DNA repair | RORgamma inh
CC(C)(C)OC(=O)[C@H](Cc1ccccc1)NC(=O)c1[nH]cnc1C(=O)Nc1ccc(Cl)cc1 | ? | ? | 8.91µM* | ? | 3.98µM*
Cc1ccccc1NC(=S)NCCc1ccccn1 | 10.3% | ? | ? | 1.3% | 15.8µM*
Cn1c(=O)c2ccccc2n(CC(=O)NC2CCCC2)c1=O | 2.5% | ? | -2.2% | 4.0% | 2.2%
O=c1c2c3n(c(=S)nc2[nH]n1-c1ccccc1)CCCCC3 | -0.1% | 2.5% | ? | ? | 12.6µM*
Cc1cnc(NC(=O)CSc2ncc(-c3ccccc3)n2Cc2ccco2)s1 | ? | 2.4% | -28.8% | ? | 11.2µM*
O=C(c1ccc(S(=O)(=O)c2cccc(Cl)c2)c([N+](=O)[O-])c1)N1CCN(Cc2ccccc2)CC1 | 20.6µM* | ? | 25.1µM* | ? | ?
CC(C)S(=O)(=O)C/C(N)=N/OC(=O)c1cc(Cl)cc(Cl)c1 | ? | ? | -1.5% | -3.7% | -1.1%
O=c1c2ccccc2nc(-c2ccccc2)n1Cc1ccccc1 | ? | -2.7% | 24.3% | ? | 38.6%
CCn1ccnc1CN(C)Cc1cn(C)nc1-c1ccccc1F | 1.9% | 1.1% | -6.4% | -4.9% | ?
Cc1ccc(C)c(C(=O)Cn2ncc(Cl)c(Cl)c2=O)c1 | 4.61µM* | ? | ? | ? | ?
Cc1cc(C)nc(SCC(=O)N/N=C/c2cc(C)n(-c3ccccc3C)c2C)n1 | 4.3% | -75.9% | -13.2% | 12.2% | -17.4%
CCc1cccc2c(C(=O)CN3C(=O)NC(C)(c4cccc5ccccc45)C3=O)c[nH]c12 (stereo unspecified) | 14.6µM* | 19.9% | -17.4% | 10.6% | ?
CCc1ccc(NC(=S)NC(=O)CC(C)C)cc1 | 1.6% | 10.4% | 1µM* | ? | 1.12µM*
Cc1cccc(N2CCN(C(=O)N3CCOCC3)CC2)c1C | ? | 16.4µM* | 13.9% | -0.4% | 15.9%
CCn1nc(C(=O)OCC(=O)N(CCC#N)c2ccccc2)c2ccccc2c1=O | -6.5% | -8.1% | / | 15.8% | /
O=C(NC(=S)N1CCN(Cc2ccccc2)CC1)c1cccnc1 | -0.7% | 0.8% | 2.51µM* | 2.5% | 0.891µM*
CC(C)CCSc1nnc(N)s1 | 10.1% | ? | -0.9% | -0.4% | -6.7%
CCN(CC)c1nc(N2CCN(CCO)CC2)nc2ccccc12 | 16.2% | 16.9% | 0.3% | -0.4% | 5.4%
Oc1ccccc1OCc1nc2ccccc2s1 | -0.4% | -8.4% | 22.9% | ? | ?
CCN(CC)CCOC(=O)C12CC3CC(CC(C3)C1)C2 | 19.4% | 1.9% | 8.8% | 4.8% | 5.01µM*
Cn1ncc([N+](=O)[O-])c1C(=O)N/N=C/c1cccc([N+](=O)[O-])c1 | -0.4% | -3.7% | -0.1% | 9.2% | 8.5%
COc1ccc(/C=C/c2nc3ccccc3c(=O)o2)cc1 | 5.0% | -1.7% | 7.94µM* | ? | 4.47µM*
Cn1cccc1C(=O)/C(C#N)=C/c1ccc(F)cc1 | 1.0% | -6.4% | 21.3% | 3.3% | -1.8%
CN(C1CCCCC1)S(=O)(=O)c1ccc(C(=O)N2CCN(c3nc4ccccc4s3)CC2)cc1 | 9.6% | -3.6% | -1.2% | 9.2µM* | ?
Cc1nc2cc(NC(=O)c3ccc(Br)s3)ccc2s1 | 14.1% | 1.3% | ? | ? | 5.01µM*
SMILES | MCF10A rereplic | SW480 rereplic | VP16 counter | ELG1 DNA repair | RORgamma inh
Cc1ccccc1S(=O)(=O)Oc1cccc2c(O)cccc12 | ? | -18.4% | ? | ? | 7.08µM*
COc1cc(CC(=O)NCC(C)(C)N2CCOCC2)cc(OC)c1OC | -1.2% | -26.9% | -0.1% | 7.2% | -27.4%
CCC1(C)Cc2c(sc3nc(SC)nc(NCCN(C)C)c23)CO1 (stereo unspecified) | 1.3% | -12.9% | 14.3%[0.365 µM] | 3.2% | 9.5%
COCCNC(=S)N/N=C(\C)c1cccc(OC)c1 | -15.1% | 0.5% | ? | -5.9% | 3.98µM*
Clc1ccc2nc(-c3cccc(SC4CCCCC4)c3)c(NCc3ccccc3)n2c1 | ? | -2.2%[9.22 µM] | / | ? | /
O=C(Nc1nccs1)c1ccc(COc2c(F)c(F)cc(F)c2F)cc1 | 2.7% | ? | -12.5% | ? | 11.2µM*
Cc1cc(/C=N/NC(=O)c2ccncc2)c(C)n1-c1ccccc1 | 1.6% | -0.8% | ? | ? | 10µM*
Cn1c(=O)c(C#N)c(-c2ccc(F)cc2)c2cc(C(=O)c3cc(Cl)cc(Cl)c3O)cnc21 | ? | 7.9% | 17.8µM* | ? | -72.5%
O=C(NC(=S)N1CCN(c2ccccc2)CC1)c1ccccc1 | / | / | 1.12µM* | -18.4% | 1.41µM*
COc1cc(/C=C2/SC(=Nc3ccc(O)cc3)NC2=O)ccc1O | 5.17µM* | 4.61µM* | -11.4% | ? | -16.6%
CNC[C@@H](O)[C@@H](O)[C@H](O)[C@H](O)CO | -0.5% | -6.1% | -1.1% | / | 12.7%[10 µM]
COc1ccc(C(c2nnnn2C(C)C)N2CCN(C(=O)c3ccco3)CC2)cc1 (stereo unspecified) | 1.3% | -5.8% | 1.1% | 20.2% | 4.6%
O=C(CSc1nc2ccccc2o1)NCc1ccc2c(c1)OCO2 | -5.6% | -5.8% | 2.4% | ? | 14.7%
O=C(CCSc1ccccn1)c1ccccc1 | ? | ? | ? | -1.1% | 20µM*
COC(=O)c1cccc(S(=O)(=O)N(Cc2ccco2)Cc2cc3cc(OC)c(OC)cc3[nH]c2=O)c1 | 2.7% | -0.1% | -3.8% | 23.1µM* | 13.6%
COc1ccc(-n2c(=O)cnc3cnc(N(C)C)nc32)cc1 | / | / | -7.5% | / | 8.2%
CN(Cc1ccccc1F)C(=O)c1ccc(Oc2ccccc2)cc1 | 2.4% | -13.1% | 2.5% | 9.0% | 35.9%
CCCCOc1ccc(C(=O)CCN2CCCCC2)cc1 | 16.4µM* | 10.3µM*! | 14.1µM* | 6.0% | ?
CCNC(=S)NS(=O)(=O)c1ccccc1 | -3.8% | -9.7% | -2.8% | 1.6% | ?
CCC(Sc1nnc(-c2ccc(C)c(Cl)c2)n1CC)C(=O)Nc1nccs1 (stereo unspecified) | 20.8% | 10.2% | ? | ? | 12.6µM*
COc1cc(SC)ccc1C(=O)Nc1ccc(OCC(=O)N2CCOCC2)cc1 | -4.9% | -5.3% | 11.2µM* | ? | 10µM*
Fc1cccc(F)c1-n1c(CN2CCCC2)csc1=S | -9.1% | 0.5% | -15.1% | -15.0% | -5.8%
CC(C)n1c(-c2ccccc2F)n[nH]c1=S | -21.8% | 1.5% | 11.2µM* | -7.8% | 3.16µM*
C=CCn1c(SCc2nc3c(c(=O)[nH]c(=O)n3CCCC)n2CCC)nnc1-c1ccccc1 | -2.4% | 0.0% | -21.7% | 18.4µM* | 1.7%[10 µM]
CC1CCN(c2ccccc2NC(=O)c2ccc(N3CCOCC3)c([N+](=O)[O-])c2)CC1 | 16.4µM* | -5.5% | 1.2% | 29.8% | -16.3%
COc1cc(/C=C2\SC(=Nc3cccnc3)NC2=O)cc(OC)c1OC | 3.66µM* | 2.3% | -7.2% | 20.4% | 8.9%
Cc1ccc(-c2csc(NC(=O)c3cc([N+](=O)[O-])ccc3N3CCOCC3)n2)cc1 | 4.0% | -1.3% | -3.5% | 17.0% | 0.5%
